PubChem BioAssay (NCI)
Compounds without any hit were thinned out: in the full panel of roughly 83,000, 20% have a hit.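 Compound tested at a single concentration for 48 hours in 96-well plates; a percent growth value below 10 was scored as active.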 The source made the active and inactive calls.

What follows are molecules tested on HCT-15 colon (assay: NCI-60 one-dose screen, 48 h (100 = growth as untreated, 0 = no growth, -100 = all killed)). Settings: 10 µM unless noted.
`C=CC(=O)N1CCC(Oc2cc3c(Nc4ccc(Cl)c(Cl)c4F)ncnc3cc2OC)CC1` was tested, and the growth was 21.2% (inactive).
In the case of `FC(F)(F)c1ccc(CNc2ccc(Cc3c[nH]c4ncc(Cl)cc34)cn2)cn1`, the growth is reported as 19.9% (inactive).
For `O=S1(=O)OC(c2cc(Cl)c(O)c(Br)c2)(c2cc(Cl)c(O)c(Br)c2)c2ccccc21`, the growth was 105% (inactive).
For `CC(C)(C)OC(=O)N1CCC(O)[C@@H](O[Si](c2ccccc2)(c2ccccc2)C(C)(C)C)[C@H]1/C=C/c1ccccc1` (stereo partly drawn), the growth was 41.1% (inactive).
For `Cc1cn(-c2cc(NC(=O)c3ccc(C)c(Nc4nccc(-c5cccnc5)n4)c3)cc(C(F)(F)F)c2)cn1`, the growth was 22.8% (inactive).
With `Cc1cnc(Nc2ccc(OCCN3CCCC3)cc2)nc1Nc1cccc(S(=O)(=O)NC(C)(C)C)c1` the growth was 5.6% (active).
In the case of `Cc1cccc(C)c1N1C(c2ccccc2)=NNC12C=CC(=O)c1c(O)cccc12` (stereo not drawn), the growth is reported as 32.8% (inactive).
In the case of `C=CC(=O)Nc1cccc(Nc2nc(Nc3ccc(N4CCN(C(C)=O)CC4)cc3OC)ncc2C(F)(F)F)c1`, the growth is reported as 5% (active).
In the case of `COc1ccc(/C(C)=C(\c2ccc(Cl)cc2)c2ccc(OCCN3CCCCCC3)cc2)cc1`, the growth is reported as 26.6% (inactive).
With `Cc1cc(C(=O)Nc2cc(Oc3ccc4nc(NC(=O)C5CC5)cn4n3)ccc2C)n(C)n1` the growth was 44.1% (inactive).
`CO[C@H](C(=O)N[C@@H](CCCCNC(=O)OCc1ccccc1)C(=O)OC(C)(C)C)[C@@H]1Cc2cc3cc(OC4CC(OC5CC(O)C(O)C(C)O5)C(O)C(C)O4)c(C)c(O)c3c(O)c2C(=O)[C@H]1OC1CC(OC2CC(OC3CC(C)(O)C(O)C(C)O3)C(O)C(C)O2)C(O)C(C)O1` (stereo partly drawn) was tested, and the growth was 26.6% (inactive).
For `CCN(CCCOc1ccc2c(Nc3cc(CC(=O)Nc4cccc(F)c4)[nH]n3)ncnc2c1)CCOP(=O)(O)O`, the growth was 84.7% (inactive).
For `CC/C=C\C[C@H]1C/C=C2/C(=O)C=C[C@@H]2C/C=C\CCCC(=O)O1`, the growth was -33.8% (active).
For `Cc1cn(-c2cc(NC(=O)c3ccc(C)c(Nc4nccc(-c5cnccn5)n4)c3)cc(C(F)(F)F)c2)cn1`, the growth was 82% (inactive).
`COc1cc2ncnc3c2cc1OCCCCCN(C)Cc1ccc(Br)cc1N3` was tested, and the growth was 19.5% (inactive).
For `C[C@@]1(C(=O)Nc2ccc(F)nc2)CCCN1c1nc(Nc2cc(C3CC3)[nH]n2)c2cccn2n1`, the growth was 26.5% (inactive).
`C[C@]12O[C@H](C[C@]1(O)CO)n1c3ccccc3c3c4c(c5c6ccccc6n2c5c31)CNC4=O` was tested, and the growth was -12.4% (active).
In the case of `CCN1CCN(CCCN(C[C@H]2Cc3ccccc3CN2)[C@H]2CCCc3cccnc32)CC1`, the growth is reported as 72.5% (inactive).
`COCc1c(-c2ccc(NC(=O)Nc3cc(C(F)(F)F)ccc3F)c(F)c2)c2c(N)ncnn2c1CN1CCOCC1` was tested, and the growth was -21% (active).
With `COc1cc2cc(NCc3ccc(F)cc3)nc(C)c2cc1OC` the growth was 50.9% (inactive).
With `CC(=O)C1=C(C)NC(SCc2nnc(-c3ccc(C)cc3)o2)=NC1c1ccc(F)cc1` (stereo not drawn) the growth was 101% (inactive).
`N#CC[C@H](C1CCCC1)n1cc(-c2ncnc3[nH]ccc23)cn1` was tested, and the growth was 89.7% (inactive).
In the case of `Cc1ccc(-[n+]2c3cc(N)c(C)cc3nc3cc(C)c(Nc4ccccc4)cc32)cc1`, the growth is reported as -69.8% (active).
`COc1cc2cc(NCc3ccc(Cl)cc3)nc(C)c2cc1OC` was tested, and the growth was 47% (inactive).
`CC(=O)c1cnc2ccc(-c3cc(Cl)c(O)c(Cl)c3)nc2c1NC1CCC(CN(C)C)CC1` (stereo not drawn) was tested, and the growth was 0.375% [2.5 µM] (active).
In the case of `CCN(CC)c1cc2oc3cc(N)cc(=N)c-3nc2cc1C`, the growth is reported as 37.8% (inactive).
In the case of `CO[C@H]1C[C@@H]2CC[C@@H](C)[C@@](O)(O2)C(=O)C(=O)N2CCCC[C@H]2C(=O)O[C@H]([C@H](C)C[C@@H]2CC[C@@H](O)[C@H](OC)C2)CC(=O)[C@H](C)/C=C(\C)[C@@H](O)[C@@H](OC)C(=O)[C@H](C)C[C@H](C)\C=C/C=C/C=C/1C`, the growth is reported as 30.2% (inactive).
With `COc1cccc(NC(=O)Nc2ccc(Nc3ncnc4sc5c(c34)CCN(C(=O)CCl)C5)cc2)c1` the growth was 118% (inactive).
`CCN(CC)CCNC(=O)c1c(C)[nH]c(/C=C2\C(=O)Nc3ccc(F)cc32)c1C` was tested, and the growth was 11% (inactive).
For `CO[C@@H](C)Cn1c(=O)n(C)c2cnc3ccc(-c4cncc(C(C)(C)O)c4)cc3c21`, the growth was 7.42% (active).
In the case of `Cc1c(N)ccc(-c2ccc(N)c(C)c2S(=O)(=O)O)c1S(=O)(=O)O`, the growth is reported as 111% (inactive).
`CNC(=O)c1cc(Oc2ccc(NC(=O)Nc3ccc(Cl)c(C(F)(F)F)c3)c(F)c2)ccn1` was tested, and the growth was -18.1% (active).
For `COCCOc1cnc2ccn([C@H](C)c3nnc4c(F)cc(-c5cnn(C)c5)cn34)c(=O)c2c1`, the growth was 95.5% (inactive).
For `N#Cc1c(-c2ccc(Cl)cc2)csc1NC(=O)Nc1cccc(C(F)(F)F)c1`, the growth was 11.7% (inactive).
In the case of `CC(=O)C1CC(C)CCC1C(C)C` (stereo not drawn), the growth is reported as 104% (inactive).
`O=C(COc1cccc(/C=C2\Cc3ccc(Cl)cc3C2=O)c1)Nc1nccs1` was tested, and the growth was 91.9% (inactive).
`O=C(Cn1ccnc1)Nc1ccc(-c2nc3ccccc3s2)cc1` was tested, and the growth was 87% (inactive).
For `CN1CCC(CNc2ccc3ncc(-c4cccc(OC(F)(F)F)c4)n3n2)CC1`, the growth was -35.2% (active).
